In the supplement of paper PMC10849652:
The full data set covers some 8,800 targets. This sample favours those with a hit. About 0.5% of all pairs of compound and target were hits.

Key:
Experiment in all cases: log2 fold change, soluble protein after heating vs DMSO (PISA); higher = thermal stabilisation; K562 lysate, 10 uM; active = over 0.2 and 3.5 SD of the protein, either way, in both replicates (recomputed)
erlotinib = compound: C#Cc1cccc(Nc2ncnc3cc(OCCOC)c(OCCOC)cc23)c1 [erlotinib]
In short: (§1)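 A 30 min treatment with 10 μM compound was applied to crude K562 extract at 1 mg/mL protein in PBS pH 7.4 with 1 mM MgCl2. Heating for 3 min spanned 48°C-58°C, after which aliquots were pooled, adjusted to 0.5% NP-40 at 4°C and spun at 21,000xg for 90 min. TMTpro 16plex LC-MS/MS of the supernatant, with channel sums equalised, gave values recorded as log-two fold change in thermal stability against solvent controls, from duplicates.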

[1] = compound: C/C(=N\NC(=O)C1=CC(=CC=C1)S(=O)(=O)N2CCOCC2)/C3=C(C=CC(=C3)Cl)O
In short: as §1

[2] = compound: C1=CC(=CC=C1C2=NC3=C(N2)C=C(C=C3)C(=O)N)OC4=CC=C(C=C4)Cl
In short: as §1

[3] = compound: C1=CC2=C(C=CC(=C2)/C=C\3/C(=O)NC(=NCC4=CC=CS4)S3)N=C1
In short: as §1

[4] = compound: C1=CC2=NC=CN=C2C=C1/C=C/3\C(=O)NC(=O)S3
In short: as §1

[5] = compound: C1=CC=C(C=C1)C2=NC(=C(N2)C3=CC=NC=C3)C4=CC(=C(C=C4)Cl)O
In short: as §1

[6] = compound: C1=CC=C2C(=C1)C3=NNC4=CC=CC(=C43)C2=O
In short: as §1

[7] = compound: C1CCN(C1)C(=O)NC2=CC=CC(=C2)NC3=NC=C(C(=N3)NCCC4=CN=CN4)Br
In short: as §1

[8] = compound: C1CN(CCC1(CC2=CC=C(C=C2)Cl)N)C3=NC=NC4=C3C=CN4
In short: as §1

IRAK-1-4 Inhibitor I = compound: C1COCCN1CCN2C3=CC=CC=C3N=C2NC(=O)C4=CC(=CC=C4)[N+](=O)[O-] [IRAK-1-4 Inhibitor I]
In short: as §1

ibrutinib = compound: C=CC(=O)N1CCC[C@@H](n2nc(-c3ccc(Oc4ccccc4)cc3)c3c(N)ncnc32)C1 [ibrutinib]
In short: as §1

[9] = compound: CC(=O)c1cnc2ccc(-c3cc(Cl)c(O)c(Cl)c3)nc2c1N[C@H]1CC[C@H](CN(C)C)CC1
In short: as §1

ralimetinib = compound: CC(C)(C)Cn1c(N)nc2ccc(-c3[nH]c(C(C)(C)C)nc3-c3ccc(F)cc3)nc21 [ralimetinib]
In short: as §1

[10] = compound: CC(C)(O)CC(=O)NCCn1ccc2ncnc(Nc3ccc(Oc4cccc(C(F)(F)F)c4)c(Cl)c3)c21
In short: as §1

[11] = compound: CC(C)C1=C2N=C(C=C(N2N=C1)NCC3=CC=CC=C3)NCCCCCCN
In short: as §1

[12] = compound: CC1=C(C(CC(=O)N1)C2=CC=C(C=C2)C(F)(F)F)C(=O)NC3=C(C=C4C(=C3)C=NN4)F
In short: as §1

[13] = compound: CC1=C(C2=C(C=C1)C(=O)C3=CC=CC=C3N2CCCN)C
In short: as §1

[14] = compound: CC1=C(C=C(C=C1)NC(=O)C2=CC(=CC=C2)C(C)(C)C#N)NC3=CC4=C(C=C3)N=CN(C4=O)C
In short: as §1

[15] = compound: CC1=C(C=C(C=C1)NC(=O)C2=CC(=CC=C2)N(C)C)NC(=O)C3=CC=C(C=C3)O
In short: as §1

[16] = compound: CC1=CC=C(C=C1)SC2=C3C=C(SC3=CN=C2)C(=O)N
In short: as §1

Measured: log2 fold change

STAU1 (UniProt O95793)
Sequence of UniProt O95793 (O95793 whole entry, looked up): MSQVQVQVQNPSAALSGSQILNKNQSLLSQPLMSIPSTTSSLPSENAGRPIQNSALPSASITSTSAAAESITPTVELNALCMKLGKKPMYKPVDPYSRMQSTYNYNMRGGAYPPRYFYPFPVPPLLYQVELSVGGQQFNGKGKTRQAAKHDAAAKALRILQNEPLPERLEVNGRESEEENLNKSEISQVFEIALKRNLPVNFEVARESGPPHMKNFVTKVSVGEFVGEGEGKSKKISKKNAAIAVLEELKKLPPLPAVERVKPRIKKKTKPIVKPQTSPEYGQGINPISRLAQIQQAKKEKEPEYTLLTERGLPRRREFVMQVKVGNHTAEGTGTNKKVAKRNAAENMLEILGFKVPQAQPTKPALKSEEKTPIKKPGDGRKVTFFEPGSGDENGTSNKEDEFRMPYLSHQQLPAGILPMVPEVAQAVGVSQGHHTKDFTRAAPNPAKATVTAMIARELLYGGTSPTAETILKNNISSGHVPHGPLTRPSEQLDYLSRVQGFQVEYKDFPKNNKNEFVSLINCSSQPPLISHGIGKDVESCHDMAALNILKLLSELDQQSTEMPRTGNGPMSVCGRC
inactive: erlotinib 0.02 | [1] -0.001 | [2] -0.032 | [3] 0.002 | [4] -0.016 | [5] -0.08 | [6] -0.007 | [7] -0.018 | [8] -0.003 | IRAK-1-4 Inhibitor I 0.055 | ibrutinib 0.043 | [9] -0.021 | ralimetinib 0.03 | [10] -0.011 | [11] 0 | [12] 0.017 | [13] -0.022 | [14] -0.037 | [15] 0.018 | [16] 0.022

SHKBP1 (UniProt Q8TBC3)
inactive: erlotinib -0.005 | [1] -0.064 | [2] 0.058 | [3] 0.004 | [4] 0.011 | [5] 0.01 | [6] -0.018 | [7] 0.076 | [8] 0.189 | IRAK-1-4 Inhibitor I 0.022 | ibrutinib 0.064 | [9] -0.02 | ralimetinib 0.063 | [10] 0.006 | [11] 0.067 | [12] -0.005 | [13] -0.051 | [14] 0.038 | [15] 0.052 | [16] 0.004

SPG11 (UniProt Q96JI7)
inactive: erlotinib 0.05 | [1] 0.033 | [2] 0.005 | [3] -0.012 | [4] 0.333 | [5] 0.076 | [6] 0.025 | [7] -0.016 | [8] 0.019 | IRAK-1-4 Inhibitor I 0.023 | ibrutinib 0.077 | [9] 0.068 | ralimetinib 0.049 | [10] -0.024 | [11] -0.011 | [12] -0.048 | [13] -0.063 | [14] -0.061 | [15] 0.098 | [16] 0.007

SNW1 (UniProt Q13573)
inactive: erlotinib -0.038 | [1] -0.017 | [2] 0.026 | [3] -0.018 | [4] -0.033 | [5] -0.006 | [6] -0.004 | [7] 0.022 | [8] -0.021 | IRAK-1-4 Inhibitor I 0 | ibrutinib 0.01 | [9] 0.001 | ralimetinib -0.005 | [10] -0.007 | [11] 0.014 | [12] 0.007 | [13] -0.045 | [14] 0.016 | [15] -0.004 | [16] 0.015

SRP54 (UniProt P61011)
Sequence of UniProt P61011 (P61011 whole entry, looked up): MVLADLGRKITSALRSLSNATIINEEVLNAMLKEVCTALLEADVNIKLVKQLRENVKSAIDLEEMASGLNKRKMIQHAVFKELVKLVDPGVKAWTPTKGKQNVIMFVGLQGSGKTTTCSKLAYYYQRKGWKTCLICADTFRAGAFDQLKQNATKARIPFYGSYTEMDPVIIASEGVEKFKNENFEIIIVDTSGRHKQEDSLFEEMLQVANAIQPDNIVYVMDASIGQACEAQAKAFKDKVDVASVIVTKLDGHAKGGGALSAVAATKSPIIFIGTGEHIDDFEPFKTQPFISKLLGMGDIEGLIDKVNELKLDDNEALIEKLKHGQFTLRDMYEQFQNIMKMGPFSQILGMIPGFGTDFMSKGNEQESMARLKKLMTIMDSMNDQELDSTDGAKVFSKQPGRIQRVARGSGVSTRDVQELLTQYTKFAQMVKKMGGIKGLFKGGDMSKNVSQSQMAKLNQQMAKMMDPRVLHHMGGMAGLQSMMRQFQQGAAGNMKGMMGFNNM
inactive: erlotinib -0.026 | [1] 0.017 | [2] 0.035 | [3] 0.023 | [4] -0.043 | [5] 0.005 | [6] -0.039 | [7] -0.047 | [8] -0.003 | IRAK-1-4 Inhibitor I -0.014 | ibrutinib -0.039 | [9] -0.023 | ralimetinib 0.031 | [10] 0.015 | [11] 0.036 | [12] 0.034 | [13] -0.069 | [14] -0.021 | [15] 0.007 | [16] -0.009

SLC7A5 (UniProt Q01650)
Sequence of UniProt Q01650 (Q01650 whole entry, looked up): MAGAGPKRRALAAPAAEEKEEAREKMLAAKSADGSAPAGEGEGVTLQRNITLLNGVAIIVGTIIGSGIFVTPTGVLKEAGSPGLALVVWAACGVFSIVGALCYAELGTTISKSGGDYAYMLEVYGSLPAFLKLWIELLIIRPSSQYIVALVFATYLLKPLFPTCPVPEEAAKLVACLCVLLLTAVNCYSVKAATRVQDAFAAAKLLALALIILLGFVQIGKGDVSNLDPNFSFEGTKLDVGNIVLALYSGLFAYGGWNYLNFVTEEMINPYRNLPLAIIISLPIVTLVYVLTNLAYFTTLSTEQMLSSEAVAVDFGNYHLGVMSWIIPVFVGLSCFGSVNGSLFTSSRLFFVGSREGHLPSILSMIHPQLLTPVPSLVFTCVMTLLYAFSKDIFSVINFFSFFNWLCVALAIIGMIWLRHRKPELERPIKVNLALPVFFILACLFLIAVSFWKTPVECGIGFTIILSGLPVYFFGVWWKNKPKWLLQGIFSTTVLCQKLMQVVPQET
inactive: erlotinib 0.001 | [1] -0.009 | [2] -0.029 | [3] -0.015 | [4] 0.02 | [5] 0.007 | [6] -0.008 | [7] 0.019 | [8] -0.006 | IRAK-1-4 Inhibitor I 0.021 | ibrutinib -0.011 | [9] -0.01 | ralimetinib 0.018 | [10] -0.042 | [11] 0.036 | [12] -0.031 | [13] -0.003 | [14] 0.075 | [15] -0.043 | [16] 0

SLC30A9 (UniProt Q6PML9)
inactive: erlotinib -0.023 | [1] 0.039 | [2] -0.17 | [3] -0.079 | [4] 0.017 | [5] -0.012 | [6] -0.023 | [7] -0.056 | [8] 0.1 | IRAK-1-4 Inhibitor I -0.005 | ibrutinib 0.061 | [9] 0.002 | ralimetinib -0.03 | [10] 0.064 | [11] 0.021 | [12] -0.033 | [13] 0.008 | [14] 0.017 | [15] -0.213 | [16] -0.009

SLC12A6 (UniProt Q9UHW9)
inactive: erlotinib -0.014 | [1] -0.073 | [2] -0.047 | [3] 0.013 | [4] -0.006 | [5] -0.028 | [6] -0.01 | [7] -0.024 | [8] 0.068 | IRAK-1-4 Inhibitor I -0.01 | ibrutinib 0.01 | [9] -0.021 | ralimetinib -0.037 | [10] -0.014 | [11] 0.011 | [12] 0.001 | [13] -0.012 | [14] 0.012 | [15] 0.024 | [16] -0.021

SMAD9 (UniProt O15198)
Sequence of UniProt O15198 (O15198 whole entry, looked up): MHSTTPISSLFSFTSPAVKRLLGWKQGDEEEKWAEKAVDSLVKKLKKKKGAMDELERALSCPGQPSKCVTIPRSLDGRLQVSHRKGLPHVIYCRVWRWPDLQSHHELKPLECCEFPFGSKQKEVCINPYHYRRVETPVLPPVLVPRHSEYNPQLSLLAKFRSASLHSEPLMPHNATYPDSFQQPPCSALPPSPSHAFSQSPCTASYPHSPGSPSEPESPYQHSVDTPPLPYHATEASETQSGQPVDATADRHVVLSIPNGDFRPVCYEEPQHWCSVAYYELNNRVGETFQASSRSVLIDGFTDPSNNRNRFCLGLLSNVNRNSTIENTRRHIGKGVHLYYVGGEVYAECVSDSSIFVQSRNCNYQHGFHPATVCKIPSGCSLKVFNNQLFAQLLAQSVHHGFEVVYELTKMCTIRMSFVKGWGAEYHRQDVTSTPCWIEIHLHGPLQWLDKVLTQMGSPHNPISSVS
inactive: erlotinib 0.005 | [1] 0.048 | [2] -0.037 | [3] 0.007 | [4] 0.018 | [5] 0.053 | [6] 0.017 | [7] -0.048 | [8] -0.059 | IRAK-1-4 Inhibitor I 0 | ibrutinib -0.025 | [9] -0.018 | ralimetinib -0.034 | [10] 0.029 | [11] 0.021 | [12] -0.038 | [13] 0.079 | [14] -0.028 | [15] -0.072 | [16] -0.029

TAF6L (UniProt Q9Y6J9)
inactive: erlotinib -0.013 | [1] 0.174 | [2] -0.077 | [3] 0.005 | [4] 0.025 | [5] 0.055 | [6] 0.055 | [7] 0.022 | [8] -0.104 | IRAK-1-4 Inhibitor I 0.051 | ibrutinib 0.072 | [9] 0.046 | ralimetinib 0.042 | [10] -0.078 | [11] 0.01 | [12] -0.041 | [13] -0.006 | [14] -0.027 | [15] 0.027 | [16] -0.009

SPAG5 (UniProt Q96R06)
Sequence of UniProt Q96R06 (Q96R06 whole entry, looked up): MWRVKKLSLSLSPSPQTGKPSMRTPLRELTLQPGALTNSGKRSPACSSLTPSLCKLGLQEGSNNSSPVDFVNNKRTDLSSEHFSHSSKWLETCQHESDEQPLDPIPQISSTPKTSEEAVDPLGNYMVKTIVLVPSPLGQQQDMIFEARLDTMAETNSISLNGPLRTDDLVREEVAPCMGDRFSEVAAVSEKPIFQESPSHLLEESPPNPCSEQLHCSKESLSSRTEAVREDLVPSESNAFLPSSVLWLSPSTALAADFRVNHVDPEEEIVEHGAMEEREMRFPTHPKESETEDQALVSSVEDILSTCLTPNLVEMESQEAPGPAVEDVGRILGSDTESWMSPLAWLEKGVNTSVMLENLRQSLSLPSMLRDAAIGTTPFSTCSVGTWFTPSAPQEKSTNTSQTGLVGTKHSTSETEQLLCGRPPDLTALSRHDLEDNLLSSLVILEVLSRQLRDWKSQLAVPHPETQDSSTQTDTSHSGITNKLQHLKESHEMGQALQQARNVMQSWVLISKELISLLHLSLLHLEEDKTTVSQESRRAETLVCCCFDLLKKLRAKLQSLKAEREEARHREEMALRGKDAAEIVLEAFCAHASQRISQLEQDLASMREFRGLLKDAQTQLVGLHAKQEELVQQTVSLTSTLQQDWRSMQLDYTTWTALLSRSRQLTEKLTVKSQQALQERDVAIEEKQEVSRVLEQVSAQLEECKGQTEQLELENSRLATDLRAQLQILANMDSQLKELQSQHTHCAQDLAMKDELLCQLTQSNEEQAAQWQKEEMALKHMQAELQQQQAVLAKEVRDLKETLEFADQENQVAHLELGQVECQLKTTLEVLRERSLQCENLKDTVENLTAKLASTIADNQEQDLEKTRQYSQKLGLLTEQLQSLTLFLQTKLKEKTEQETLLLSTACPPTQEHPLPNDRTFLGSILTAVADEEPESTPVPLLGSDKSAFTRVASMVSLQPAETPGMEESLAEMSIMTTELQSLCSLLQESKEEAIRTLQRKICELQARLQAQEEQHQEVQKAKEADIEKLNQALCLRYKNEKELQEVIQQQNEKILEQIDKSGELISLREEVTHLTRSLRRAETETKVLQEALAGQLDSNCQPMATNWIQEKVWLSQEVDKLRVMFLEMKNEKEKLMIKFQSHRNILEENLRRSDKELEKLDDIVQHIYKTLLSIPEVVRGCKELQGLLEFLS
inactive: erlotinib 0.013 | [1] 0.012 | [2] -0.054 | [3] 0.003 | [4] -0.008 | [5] 0.014 | [6] 0.018 | [7] -0.009 | [8] -0.011 | IRAK-1-4 Inhibitor I 0 | ibrutinib -0.005 | [9] 0.039 | ralimetinib -0.001 | [10] 0.017 | [11] -0.013 | [12] 0.03 | [13] -0.024 | [14] -0.024 | [15] 0.008 | [16] -0.005

STK4 (UniProt Q13043)
inactive: erlotinib -0.013 | [1] -0.15 | [2] -0.033 | [3] -0.061 | [4] -0.008 | [5] -0.009 | [6] 0.165 | [7] 0.187 | [8] 0.053 | IRAK-1-4 Inhibitor I 0.018 | ibrutinib 0.056 | [9] 0.324 | ralimetinib -0.006 | [10] 0.007 | [11] 0.004 | [12] -0.023 | [13] -0.015 | [14] -0.036 | [15] 0.024 | [16] -0.07

SLC25A17 (UniProt O43808)
Sequence of UniProt O43808 (O43808 whole entry, looked up): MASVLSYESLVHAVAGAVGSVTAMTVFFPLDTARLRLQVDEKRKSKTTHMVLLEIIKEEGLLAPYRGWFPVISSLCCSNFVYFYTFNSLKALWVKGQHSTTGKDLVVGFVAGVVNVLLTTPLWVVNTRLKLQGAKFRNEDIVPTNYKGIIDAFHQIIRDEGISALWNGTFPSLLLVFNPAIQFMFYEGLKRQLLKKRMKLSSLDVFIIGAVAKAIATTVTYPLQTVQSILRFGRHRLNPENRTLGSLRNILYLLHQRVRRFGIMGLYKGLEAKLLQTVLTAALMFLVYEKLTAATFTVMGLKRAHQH
inactive: erlotinib 0.035 | [1] 0.057 | [2] 0.061 | [3] 0.014 | [4] -0.015 | [5] 0.012 | [6] -0.021 | [7] 0.012 | [8] 0.03 | IRAK-1-4 Inhibitor I 0.056 | ibrutinib -0.007 | [9] -0.043 | ralimetinib 0.047 | [10] -0.019 | [11] 0.037 | [12] 0.001 | [13] 0.029 | [14] 0.03 | [15] -0.01 | [16] 0.044

STK25 (UniProt O00506)
Sequence of UniProt O00506 (O00506 whole entry, looked up): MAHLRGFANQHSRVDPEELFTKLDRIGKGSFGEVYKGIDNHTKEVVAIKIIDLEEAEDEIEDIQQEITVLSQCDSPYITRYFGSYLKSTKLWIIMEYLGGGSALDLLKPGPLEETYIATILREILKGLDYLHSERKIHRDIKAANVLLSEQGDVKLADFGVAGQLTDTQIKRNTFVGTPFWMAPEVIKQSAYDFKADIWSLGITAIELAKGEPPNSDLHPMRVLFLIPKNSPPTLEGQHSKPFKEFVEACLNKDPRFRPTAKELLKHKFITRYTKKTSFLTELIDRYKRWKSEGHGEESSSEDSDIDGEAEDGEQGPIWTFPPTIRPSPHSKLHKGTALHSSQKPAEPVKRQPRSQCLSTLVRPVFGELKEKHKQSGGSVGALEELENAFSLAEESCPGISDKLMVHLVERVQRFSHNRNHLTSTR
inactive: erlotinib 0.037 | [1] -0.04 | [2] -0.038 | [3] 0.021 | [4] 0.012 | [5] 0.031 | [7] 0.052 | [8] -0.022 | IRAK-1-4 Inhibitor I -0.001 | ibrutinib -0.021 | [9] 0.165 | ralimetinib -0.071 | [10] 0.007 | [11] -0.006 | [12] -0.02 | [13] -0.038 | [14] -0.042 | [15] 0.035 | [16] -0.025
active: [6] 0.317

TAF9 (UniProt Q16594)
Sequence of UniProt Q16594 (Q16594 whole entry, looked up): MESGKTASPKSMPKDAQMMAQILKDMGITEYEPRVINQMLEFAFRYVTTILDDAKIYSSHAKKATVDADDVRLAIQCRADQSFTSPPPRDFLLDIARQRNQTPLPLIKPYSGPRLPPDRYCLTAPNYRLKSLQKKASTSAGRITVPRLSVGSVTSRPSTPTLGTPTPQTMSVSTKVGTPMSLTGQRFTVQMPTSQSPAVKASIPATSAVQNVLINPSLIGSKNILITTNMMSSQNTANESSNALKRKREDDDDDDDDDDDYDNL
inactive: erlotinib 0.022 | [1] 0.009 | [2] 0.081 | [3] 0.056 | [4] 0.002 | [5] 0.013 | [6] -0.052 | [7] -0.08 | [8] 0.084 | IRAK-1-4 Inhibitor I 0.032 | ibrutinib -0.028 | [9] 0.044 | ralimetinib 0.033 | [10] -0.057 | [11] 0.032 | [12] 0.015 | [13] 0.019 | [14] 0.027 | [15] 0.101 | [16] -0.023

SSB (UniProt P05455)
Sequence of UniProt P05455 (P05455 whole entry, looked up): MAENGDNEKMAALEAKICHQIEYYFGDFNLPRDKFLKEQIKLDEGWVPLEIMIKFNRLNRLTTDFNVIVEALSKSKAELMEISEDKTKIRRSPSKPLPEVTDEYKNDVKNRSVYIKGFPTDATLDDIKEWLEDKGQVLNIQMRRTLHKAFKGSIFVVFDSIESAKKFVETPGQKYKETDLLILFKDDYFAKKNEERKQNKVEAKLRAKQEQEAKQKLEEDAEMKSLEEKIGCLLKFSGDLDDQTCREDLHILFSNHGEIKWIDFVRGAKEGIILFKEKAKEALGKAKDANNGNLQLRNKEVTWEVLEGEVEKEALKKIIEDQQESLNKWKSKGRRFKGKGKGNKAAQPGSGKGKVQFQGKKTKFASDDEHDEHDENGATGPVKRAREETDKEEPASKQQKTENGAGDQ
inactive: erlotinib -0.008 | [1] 0.007 | [2] -0.014 | [3] -0.025 | [4] -0.009 | [5] 0.001 | [6] -0.015 | [7] 0.013 | [8] 0.002 | IRAK-1-4 Inhibitor I -0.011 | ibrutinib -0.007 | [9] -0.009 | ralimetinib -0.005 | [10] -0.006 | [11] 0.004 | [12] -0.015 | [13] -0.013 | [14] -0.006 | [15] 0.007 | [16] 0.006
